Experimental data reported in article PMC7819943, “Rice protein-binding microarrays: a tool to detect cis-acting elements near promoter regions in rice”.
Whole data set: some 35,000 sequences, median “fluorescence intensity (a.u.)” near 10,000, cut for the highest 2% near 52,000. This is one part of a sample in which the highest values are shown more often than they occur.

target: T1, OsWOX13 (Oryza sativa, UniProt Q5QMM3 1-267); experiment: protein-binding microarray (RPBM); PBS, 2% BSA, 51.3 ng/ul salmon testes DNA, 50 uM zinc acetate, 200 nM TF, 25 C, 1 h; high values mean tight binding; details: protein: recombinant; tags: N-terminal polyhistidine and DsRed monomer fusion (pET32a); label: CyDye5-dUTP incorporated in the synthesized complementary strand; 3' TTTTT single-stranded linker to array surface; dsDNA, one strand shown
T1 sequence: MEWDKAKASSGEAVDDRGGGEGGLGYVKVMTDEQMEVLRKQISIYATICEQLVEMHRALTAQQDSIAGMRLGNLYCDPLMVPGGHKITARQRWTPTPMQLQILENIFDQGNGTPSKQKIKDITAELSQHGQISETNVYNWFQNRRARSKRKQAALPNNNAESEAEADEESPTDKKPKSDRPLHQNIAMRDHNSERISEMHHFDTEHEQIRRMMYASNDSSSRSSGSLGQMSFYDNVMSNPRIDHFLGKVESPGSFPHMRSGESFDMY
Method in brief: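 In PBS with 2% BSA, salmon testes DNA and 50 µM zinc acetate, 200 nM protein was incubated on a custom Agilent array at 25 °C for 1 h and then washed off. The array had been made double-stranded by primer extension with Cy5-dUTP and blocked with 2% BSA. The proteins were transcription factors fused N-terminally to polyhistidine and DsRed, expressed in E. coli BL21-CodonPlus and purified on Ni–NTA. The binding signal is per-feature fluorescence intensity (arbitrary units) from an Axon 4000B scanner.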

Sequence	binding signal
AGTATAATTATGTTTAGAATGGATTAATTGTAATGTAAAGCGGAGTCACCTAGTGCAG	38600 fluorescence intensity (a.u.)
TGAAATTGGAATGATGTGAAGGAAAAGTTGGAAGTTTGTGCGGAGTCACCTAGTGCAG	20700 fluorescence intensity (a.u.)
CCCCAAATCCCACTCCAATCACCACCGCTTCTTCTCCTCCCGGAGTCACCTAGTGCAG	6580 fluorescence intensity (a.u.)
TAATAATTGATTAAACAGAGCAAATTTTAGCTTGCAGATACGGAGTCACCTAGTGCAG	48500 fluorescence intensity (a.u.)
AATTGCGTGATTGTGCTAATCAAAATGCAGAATTGGATATCGGAGTCACCTAGTGCAG	23000 fluorescence intensity (a.u.)
TAAAATTAAGCTCCAAATAAACTATATAAAATTATGTATTCGGAGTCACCTAGTGCAG	4090 fluorescence intensity (a.u.)
AGTTCAATTGCTTTGATGAGTGAGCAGAGAGATGATGCAGCGGAGTCACCTAGTGCAG	3420 fluorescence intensity (a.u.)
TGCGAAATTTAGCGTGAGAAATTAAGTGATTGATTGAGAGCGGAGTCACCTAGTGCAG	26900 fluorescence intensity (a.u.)
AGACAATTCAATAATTAATCTACACTTTCCTTCCGCACCTCGGAGTCACCTAGTGCAG	5880 fluorescence intensity (a.u.)
AGTTATTGACAGTGACTAATCTACCTAATCCGTAGATTAACGGAGTCACCTAGTGCAG	12500 fluorescence intensity (a.u.)
AGAATGGTGATTAACTATTGGTGTTAATTAATTTGCTGCACGGAGTCACCTAGTGCAG	31000 fluorescence intensity (a.u.)
CTGACTTTGTCATACGTCTATGATTTGCCACTGACTTTATCGGAGTCACCTAGTGCAG	4530 fluorescence intensity (a.u.)
AGGATTAATTAGGCTTAATAAATTCGTCTCGCAGTTTACACGGAGTCACCTAGTGCAG	22000 fluorescence intensity (a.u.)
TGTTGATTATAATTAAACACAACAAACAGACTCGAAGCAACGGAGTCACCTAGTGCAG	48200 fluorescence intensity (a.u.)
GTGACAAACTGACAACAGGTTGTTTAGTTTTCCATGATTACGGAGTCACCTAGTGCAG	4530 fluorescence intensity (a.u.)
AACCCTAGATTGATTTTGCGTGTGCTGCGTGAAGACGGCACGGAGTCACCTAGTGCAG	41400 fluorescence intensity (a.u.)
ATTGAGTCAATCCACACTTTATTAGCACATTGGCCCACACCGGAGTCACCTAGTGCAG	3510 fluorescence intensity (a.u.)
GGGCTGTTTAGTTTTGGATTGATTGAGCAATGTAATATAACGGAGTCACCTAGTGCAG	22200 fluorescence intensity (a.u.)
ATAGATAGATAGATAGATAGATAGATTGATCGATCGATCGCGGAGTCACCTAGTGCAG	55400 fluorescence intensity (a.u.)
CGTAAATTTTCAATAAAATTTTAGTGAAATCAGGAATATGCGGAGTCACCTAGTGCAG	17500 fluorescence intensity (a.u.)
AACAATTGATTAGTACAAAATGGTACTTCCTCCGTTTCACCGGAGTCACCTAGTGCAG	56600 fluorescence intensity (a.u.)

Sequence	binding signal
CATAATTAGCGGTTGATTACTGTAGCATCACTGTAACAAACGGAGTCACCTAGTGCAG	29600 fluorescence intensity (a.u.)
ATTAATTAATTAATTAATTAATTAATACTCCTCTCTTCCACGGAGTCACCTAGTGCAG	65500 fluorescence intensity (a.u.)
CACTGACGGAGAAATTTACCGGTCAATGGCCGTCGTCGGTCGGAGTCACCTAGTGCAG	18000 fluorescence intensity (a.u.)
GTGATGATGAATTAATTGCTGAATGGCGAATGCAGTGCAGCGGAGTCACCTAGTGCAG	58900 fluorescence intensity (a.u.)
TCCTCAATTAATTGCTGATCCTAATGCAGAGTTTCAGGTGCGGAGTCACCTAGTGCAG	35500 fluorescence intensity (a.u.)
TTTCTTAATTGTATTTCTATATGGACTTGATACCCTTCTTCGGAGTCACCTAGTGCAG	18900 fluorescence intensity (a.u.)
TGTTTATAACTGTAATGACATATAAGCACCACATAGGGGCCGGAGTCACCTAGTGCAG	5560 fluorescence intensity (a.u.)
ATTTCTTAATTTAATGCTATTCTGACTCCTTGCACCTCTACGGAGTCACCTAGTGCAG	12300 fluorescence intensity (a.u.)
AGGGTAATTACACATTTAACCCTATTTTAAGGTCTAACTACGGAGTCACCTAGTGCAG	18400 fluorescence intensity (a.u.)
GAACTAATTGATACATTAGCCACTTGATGAGCTCCTCTCCCGGAGTCACCTAGTGCAG	58600 fluorescence intensity (a.u.)
ATTAGCAATTAATTAATTATTAATTGGATAATTAATCACTCGGAGTCACCTAGTGCAG	64800 fluorescence intensity (a.u.)
CCATGATTTGACAATGTGATGCTACAGTAAACATTTGCTACGGAGTCACCTAGTGCAG	42800 fluorescence intensity (a.u.)
AATGTGATTTTCATGTATCCAATTAAAATATTTTAAGAAGCGGAGTCACCTAGTGCAG	9180 fluorescence intensity (a.u.)
CAGAATGATTGTGCTTAATTGTAAAATTGATTTTAGGATTCGGAGTCACCTAGTGCAG	61100 fluorescence intensity (a.u.)
AATTATACAATCAATCAAATACTGAAATTTAAAATTGGTACGGAGTCACCTAGTGCAG	15800 fluorescence intensity (a.u.)
ATTAATGAACTGTGACATTTCCTTAATTTCATTTTGCTCTCGGAGTCACCTAGTGCAG	23800 fluorescence intensity (a.u.)
GATTAATTTACTAGACGAATCTTTTAAGCCTAATTACTCCCGGAGTCACCTAGTGCAG	36100 fluorescence intensity (a.u.)
GATGAAACATATATTGACTGTAACATGTAGATTACATGATCGGAGTCACCTAGTGCAG	6110 fluorescence intensity (a.u.)
TTTTGATTGAAGACACACCTATTGTCGCGAATACTGCTAACGGAGTCACCTAGTGCAG	40500 fluorescence intensity (a.u.)
CACTTAACTTAATTAGTTAATTATTGCTCTATTTTCTCTGCGGAGTCACCTAGTGCAG	60500 fluorescence intensity (a.u.)
TTCCTTTGATTGATCATGAGGTGGGCTGGGGCTGAGATGGCGGAGTCACCTAGTGCAG	59400 fluorescence intensity (a.u.)
